Measurements reported in PubChem BioAssay AID1159580 (chemical genetic matrix, 2015).
Out of some 5,500 compounds screened, about 2,000 (36%) were called active. Not shown: some 18% with an inconclusive outcome. Cut-off read from the data, not from the text of the source: active = normalized growth mostly below about 0.91 (no sharp cut-off); inconclusive = no clear call, values can overlap the other calls; inactive = mostly above about 0.92. Some of the results follow.

Assay: chemical genetic growth profiling, strain panel (AID 1159580);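 note: tested at 20 µM; growth read once vehicle control cultures reached saturation at 30 °C; 1 = growth at the plate median or of vehicle wells; lower values mean less growth of the strain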
Conditions: growth OD
[1] = S. cerevisiae deletion strains, locus YDL101C, strain DUN1, active compounds read low
[2] = S. cerevisiae deletion strains, locus YHR030C, strain SLT2, active compounds read low
[3] = S. cerevisiae deletion strains, locus YAL013W, strain DEP1, active compounds read low
[4] = S. cerevisiae deletion strains, locus YBR229C, strain ROT2, active compounds read low
[5] = S. cerevisiae deletion strains, locus YCL061C, strain MRC1, active compounds read low
[6] = S. cerevisiae deletion strains, locus YDL134C, strain PPH21, active compounds read low
[7] = S. cerevisiae deletion strains, locus YDR150W, strain NUM1, active compounds read low
[8] = S. cerevisiae deletion strains, locus YEL061C, strain CIN8, active compounds read low
[9] = S. cerevisiae deletion strains, locus YGR078C, strain PAC10, active compounds read low
[10] = S. cerevisiae deletion strains, locus YHR087W, strain rtc3, active compounds read low
[11] = S. cerevisiae deletion strains, locus YJL187C, strain SWE1, active compounds read low
[12] = S. cerevisiae deletion strains, locus YJR043C, strain POL32, active compounds read low
[13] = S. cerevisiae deletion strains, locus YJR075W, strain HOC1, active compounds read low
[14] = S. cerevisiae deletion strains, locus YLR039C, strain RIC1, active compounds read low
[15] = S. cerevisiae deletion strains, locus YLR058C, strain SHM2 (second series), active compounds read low
[16] = S. cerevisiae deletion strains, locus YLR085C, strain ARP6, active compounds read low
[17] = S. cerevisiae deletion strains, locus YLR262C, strain YPT6, active compounds read low
[18] = S. cerevisiae deletion strains, locus YML094W, strain GIM5, active compounds read low
[19] = S. cerevisiae deletion strains, locus YMR219W, strain ESC1, active compounds read low
[20] = S. cerevisiae deletion strains, locus YMR307W, strain GAS1, active compounds read low
[21] = S. cerevisiae deletion strains, locus YNL153C, strain GIM3, active compounds read low
[22] = S. cerevisiae deletion strains, locus YNL298W, strain CLA4 (second series), active compounds read low
[23] = S. cerevisiae deletion strains, locus YNL322C, strain KRE1, active compounds read low
[24] = S. cerevisiae deletion strains, locus YNR030W, strain Alg12, active compounds read low
[25] = S. cerevisiae deletion strains, locus YPL055C, strain LGE1, active compounds read low
[26] = S. cerevisiae deletion strains, locus YPL241C, strain CIN2, active compounds read low
[27] = S. cerevisiae deletion strains, locus YPR135W, strain CTF4, active compounds read low
[28] = S. cerevisiae deletion strains, locus YGR229C, strain SMI1, active compounds read low

Measured: normalized growth

COCCOc1ccccc1NC(=S)SCCSC(=S)Nc1ccccc1OCCOC
inactive: S. cerevisiae deletion strains, locus YAR019C, strain CDC15, active compounds read low 0.988 | S. cerevisiae deletion strains, locus YBL105C, strain PKC1, active compounds read low 0.978 | S. cerevisiae deletion strains, locus YBR135W, strain CKS1, active compounds read low 0.978 | S. cerevisiae deletion strains, locus YBR136W, strain MEC1, active compounds read low 0.977 | S. cerevisiae deletion strains, locus YBR160W, strain CDC28, active compounds read low 0.979 | S. cerevisiae deletion strains, locus YDL017W, strain CDC7, active compounds read low 0.98 | S. cerevisiae deletion strains, locus YDL028C, strain MPS1, active compounds read low 0.98 | [1] 0.973 | S. cerevisiae deletion strains, locus YDL108W, strain KIN28, active compounds read low 0.97 | S. cerevisiae deletion strains, locus YDL132W, strain cdc53, active compounds read low 0.976 | S. cerevisiae deletion strains, locus YDL214C, strain PRR2, active compounds read low 0.911 | S. cerevisiae deletion strains, locus YDR052C, strain DBF4, active compounds read low 0.981 | S. cerevisiae deletion strains, locus YDR054C, strain cdc34, active compounds read low 0.976 | S. cerevisiae deletion strains, locus YDR226W, strain ADK1, active compounds read low 0.969 | S. cerevisiae deletion strains, locus YDR477W, strain SNF1, active compounds read low 0.955 | S. cerevisiae deletion strains, locus YER123W, strain YCK3, active compounds read low 0.883 | S. cerevisiae deletion strains, locus YER133W, strain GLC7, active compounds read low 0.938 | S. cerevisiae deletion strains, locus YFL009W, strain cdc4, active compounds read low 0.976 | S. cerevisiae deletion strains, locus YFL029C, strain CAK1, active compounds read low 0.981 | S. cerevisiae deletion strains, locus YFR003C, strain YPI1, active compounds read low 0.977 | S. cerevisiae deletion strains, locus YFR019W, strain FAB1, active compounds read low 0.945 | S. cerevisiae deletion strains, locus YFR028C, strain CDC14, active compounds read low 0.988 | S. cerevisiae deletion strains, locus YGR040W, strain KSS1, active compounds read low 0.938 | S. cerevisiae deletion strains, locus YGR052W, strain FMP48, active compounds read low 1 | S. cerevisiae deletion strains, locus YGR092W, strain DBF2, active compounds read low 0.933 | [2] 1.15 | S. cerevisiae deletion strains, locus YHR079C, strain IRE1, active compounds read low 1.03 | S. cerevisiae deletion strains, locus YHR082C, strain KSP1, active compounds read low 1.01 | S. cerevisiae deletion strains, locus YHR205W, strain SCH9, active compounds read low 0.936 | S. cerevisiae deletion strains, locus YIL147C, strain SLN1, active compounds read low 0.97 | S. cerevisiae deletion strains, locus YJL095W, strain BCK1, active compounds read low 1.03 | S. cerevisiae deletion strains, locus YJL128C, strain PBS2, active compounds read low 0.941 | S. cerevisiae deletion strains, locus YJL157C, strain FAR1, active compounds read low 0.924 | S. cerevisiae deletion strains, locus YJR016C, strain ILV3, active compounds read low 0.987 | S. cerevisiae deletion strains, locus YJR066W, strain TOR1 (second series), active compounds read low 0.899 | S. cerevisiae deletion strains, locus YJR066W, strain TOR1, active compounds read low 1.03 | S. cerevisiae deletion strains, locus YKL048C, strain ELM1, active compounds read low 0.944 | S. cerevisiae deletion strains, locus YKL067W, strain YNK1, active compounds read low 0.937 | S. cerevisiae deletion strains, locus YKL101W, strain HSL1, active compounds read low 0.931 | S. cerevisiae deletion strains, locus YKL193C, strain SDS22, active compounds read low 0.985 | S. cerevisiae deletion strains, locus YKL203C, strain TOR2, active compounds read low 1.02 | S. cerevisiae deletion strains, locus YLR113W, strain HOG1, active compounds read low 0.931 | S. cerevisiae deletion strains, locus YLR133W, strain CKI1, active compounds read low 0.947 | S. cerevisiae deletion strains, locus YLR403W, strain SFP1, active compounds read low 0.944 | S. cerevisiae deletion strains, locus YML070W, strain DAK1, active compounds read low 0.902 | S. cerevisiae deletion strains, locus YMR001C, strain CDC5, active compounds read low 0.981 | S. cerevisiae deletion strains, locus YMR205C, strain PFK2 (second series), active compounds read low 0.939 | S. cerevisiae deletion strains, locus YMR277W, strain FCP1, active compounds read low 0.984 | S. cerevisiae deletion strains, locus YNL006W, strain LST8, active compounds read low 0.983 | S. cerevisiae deletion strains, locus YNL020C, strain ARK1, active compounds read low 0.931 | S. cerevisiae deletion strains, locus YNL161W, strain CBK1, active compounds read low 0.984 | S. cerevisiae deletion strains, locus YNL183C, strain NPR1, active compounds read low 1.01 | S. cerevisiae deletion strains, locus YNL207W, strain RIO2, active compounds read low 0.993 | S. cerevisiae deletion strains, locus YNL222W, strain SSU72, active compounds read low 0.972 | S. cerevisiae deletion strains, locus YNL307C, strain MCK1 (second series), active compounds read low 0.946 | S. cerevisiae deletion strains, locus YOL078W, strain AVO1, active compounds read low 0.98 | S. cerevisiae deletion strains, locus YOL136C, strain PFK27, active compounds read low 0.918 | S. cerevisiae deletion strains, locus YOR061W, strain CKA2, active compounds read low 0.92 | S. cerevisiae deletion strains, locus YOR119C, strain RIO1, active compounds read low 0.991 | S. cerevisiae deletion strains, locus YOR231W, strain MKK1, active compounds read low 1 | S. cerevisiae deletion strains, locus YOR329C, strain SCD5, active compounds read low 0.981 | S. cerevisiae deletion strains, locus YPL031C, strain PHO85, active compounds read low 0.949 | S. cerevisiae deletion strains, locus YPL153C, strain RAD53, active compounds read low 0.928 | S. cerevisiae deletion strains, locus YPL204W, strain HRR25, active compounds read low 0.945 | S. cerevisiae deletion strains, locus YPL209C, strain IPL1, active compounds read low 0.978 | S. cerevisiae deletion strains, locus YPL256C, strain CLN2, active compounds read low 0.991 | S. cerevisiae deletion strains, locus YPR025C, strain CCL1, active compounds read low 0.982 | S. cerevisiae deletion strains, locus YPR106W, strain ISR1, active compounds read low 0.98 | S. cerevisiae deletion strains, locus YPR111W, strain DBF20, active compounds read low 0.977 | S. cerevisiae deletion strains, strain NNK1, active compounds read low 0.981 | S. cerevisiae deletion strains, strain TSCII, active compounds read low 0.99

CCOC(=O)c1c(C)csc1N
inactive: [3] 0.99 | [4] 0.999 | [5] 0.996 | [1] 0.998 | [6] 1.01 | [7] 1.01 | [8] 0.987 | [9] 0.983 | [2] 0.98 | [10] 1.01 | [11] 1 | [12] 1.01 | [13] 0.997 | [14] 1 | [15] 1.01 | [16] 0.983 | [17] 1.02 | [18] 0.984 | [19] 1.01 | S. cerevisiae deletion strains, locus YMR263W, strain SAP30, active compounds read low 1.02 | [20] 0.9 | [21] 1 | [22] 0.967 | [23] 0.993 | [24] 0.984 | [25] 1.03 | [26] 0.972 | [27] 1.02

CCOC(=O)c1c(-c2ccc(F)cc2)csc1N
inactive: [1] 0.986 | [7] 0.986 | [9] 0.93 | [12] 0.957 | [21] 0.941 | [23] 0.95
active: [3] 0.879 | [4] 0.905 | [5] 0.889 | [6] 0.887 | [8] 0.746 | [28] 0.928 | [2] 0.175 | [10] 0.858 | [11] 0.903 | [13] 0.86 | [14] 0.437 | [15] 0.897 | [16] 0.508 | [17] 0.438 | [18] 0.798 | [19] 0.93 | [22] 0.782 | [24] 0.842 | S. cerevisiae deletion strains, locus YOL006C, strain TOP1, active compounds read low 0.479 | [25] 0.754 | [26] 0.807 | [27] 0.435 | S. cerevisiae strains, strain wild type, active compounds read low 0.82

CCOC(=O)Nc1ccc(NCc2ccc(F)cc2)nc1N
inactive: [3] 1.02 | S. cerevisiae deletion strains, locus YAL040C, strain CLN3, active compounds read low 1.01 | S. cerevisiae deletion strains, locus YCL061C, strain MRC1 (second series), active compounds read low 1 | [7] 0.991 | S. cerevisiae deletion strains, locus YDR363W, strain ESC2, active compounds read low 1.02 | S. cerevisiae deletion strains, locus YER002W, strain NOP16, active compounds read low 1 | [28] 1.07 | [13] 1.01 | [20] 0.994 | S. cerevisiae deletion strains, locus YNL128W, strain TEP1, active compounds read low 0.993 | S. cerevisiae deletion strains, locus YNL175C, strain NOP13, active compounds read low 1.01 | S. cerevisiae deletion strains, locus YNL197C, strain WHI3, active compounds read low 1.01 | S. cerevisiae deletion strains, locus YNL224C, strain SQS1, active compounds read low 1.04 | [23] 1.01 | S. cerevisiae deletion strains, locus YOR083W, strain WHI5 (second series), active compounds read low 1.03 | [25] 1.02
